Measured values from PubChem BioAssay (Tox21).
Values joined by “and” are separate entries in the source; they are usually repeats but may differ in a detail not shown here. Equal entries are not always repeated. Records with an inconclusive call do not appear. Some compounds were tested as several samples or in several runs, with calls that do not always agree. Active and inactive are the calls of the source. Unless noted, the call rests on the fitted dose curve; in most records, active means well fitted curve in the direction sought with a large enough effect in the repeat runs; inconclusive means weak or mixed curves; inactive means no such curve, though single readings can be large; an effect the other way counts as inactive or inconclusive.

How the values were obtained:
[1] = qHTS assay to identify small molecule agonists of the RXR signaling pathway - cell viability counter screen (AID 1159529);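 further: HEK 293T cells carrying an RXR-alpha UAS beta-lactamase reporter; series mostly up to about 77 µM; nearly all actives have a fitted effect of over 50% in size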
Summary of the method: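 RXR-alpha-UAS-bla HEK 293T cells in medium with 2% charcoal-stripped FBS were preincubated 5 hr, then exposed to compounds for 16 hr at 37 C. Viability was read as CellTiter-Glo luminescence after 30 min at room temperature.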

[2] = qHTS assay to identify small molecule antagonists of the retinoid acid receptor (RAR) signaling pathway - cell viability counter screen (AID 1159551); further: nearly all actives have a fitted effect of over 35% in size
Summary of the method: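 ATP-based viability, C3RL4 cells, 6 h at 37 C with 1 uM final retinol co-added after compound; luminescence read 30 min post CellTiter-Glo, RT.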

[3] = qHTS assay to identify small molecule antagonists of the retinoic acid receptor (RAR) signaling pathway (AID 1159552; further: nearly all actives have a fitted effect of over 50% in size; further: potency means the concentration at half of the fitted maximal effect)
Summary of the method: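 RARE-luc C3RL4 cells; cpds + 1 uM (final) retinol, 6 hr, 37 C/5% CO2; luciferase reagent, 30 min RT, luminescence readout. Inhibitors of retinol-driven signal scored.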

[4] = qHTS assay to identify small molecule agonists of the retinoic acid receptor (RAR) signaling pathway (AID 1159553)
Summary of the method: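 Quantitative high-throughput format: the Tox21 10K library was tested on C3RL4 RARE-luciferase cells for 6 hr at 37 C and 5% CO2, with luminescence measured after a 30 min room-temperature reagent step.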

[5] = qHTS assay to identify small molecule antagonists of the estrogen related receptor (ERR) signaling pathway from Tox21 library - cell viability counter screen (AID 1224834); further: nearly all actives have a fitted effect of over 30% in size
Summary of the method: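 Compounds in DMSO were pinned onto ERR cells that had been incubated for 6 h, and the plates were held at 37 C for 17.5 h. CellTiter-Fluor reagent was then added and fluorescence was measured after 30 min.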

[6] = target: Luciferin 4-monooxygenase (Photinus pyralis) (UniProt P08659); assay: qHTS assay to identify small molecule inhibitors of firefly luciferase (AID 1224835); further: nearly all actives have a fitted effect of over 25% in size; further: potency means the concentration at half of the fitted maximal effect; on activity change, negative = inhibition: series mostly up to about 120 µM
Summary of the method: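 Biochemical qHTS: compounds run as interplate titrations against purified firefly enzyme, with D-luciferin and ATP each at its KM concentration. Light output recorded by CCD imaging.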

[7] = qHTS assay to identify small molecule agonists of the constitutive androstane receptor (CAR) signaling pathway - cell viability counter screen (AID 1224836); further: series mostly up to about 92 µM; nearly all actives have a fitted effect of over 45% in size
Summary of the method: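 HepG2 cells stably carrying hCAR and a CYP2B6-2.2kb reporter were plated 4 h, then given compounds at 15 concentrations plus PK11195 (final 0.75 uM). After 23 h at 37 C, viability was read by CellTiter-Fluor fluorescence.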

[8] = qHTS assay to identify small molecule antagonists of the constitutive androstane receptor (CAR) signaling pathway - cell viability counter screen (AID 1224837); further: series mostly up to about 92 µM; nearly all actives have a fitted effect of over 45% in size
Summary of the method: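 Cells are seeded, rested 4 hr at 37 C/5% CO2, dosed with compound (15-point series) and 50 nM CITCO, incubated a further 23 hr, and then CellTiter-Fluor reagent is added before fluorescence is read. The line is HepG2 with stable hCAR and CYP2B6-2.2kb.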

[9] = target: Nuclear receptor subfamily 1 group I member 3 (Homo sapiens) (UniProt Q14994); assay: qHTS assay to identify small molecule antagonists of the constitutive androstane receptor (CAR) signaling pathway (AID 1224838); further: nearly all actives have a fitted effect of over 40% in size; further: potency means the concentration at half of the fitted maximal effect
Summary of the method: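 Luminescence from a CYP2B6-2.2kb promoter reporter in hCAR-expressing HepG2 cells reflects CAR signaling. Cells received compounds at 15 concentrations and 50 nM CITCO (final), then incubated 24 h at 37 C/5% CO2.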

[10] = qHTS assay to identify small molecule antagonists of the estrogen related receptor signaling pathway with the pleiotropic PPARgamma coactivator (PGC) from Tox21 10K library - cell viability counter screen (AID 1224840; active means well fitted cell-killing curve with a large enough effect in the repeat runs, not every such curve was filed as active; further: nearly all actives have a fitted effect of over 40% in size)
Summary of the method: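 Cell viability is measured by CellTiter-Fluor fluorescence in PGC/ERR cells that receive compounds after a 6-hour attachment period and are then incubated 17.5 hours at 37 C.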

[11] = target: Nuclear receptor subfamily 1 group I member 3 (Homo sapiens) (UniProt Q14994); assay: qHTS assay to identify small molecule agonists of the constitutive androstane receptor (CAR) signaling pathway (AID 1224839); further: nearly all actives have a fitted effect of over 15% in size; further: potency means the concentration at half of the fitted maximal effect;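 on activation: HepG2 cells stably carrying human CAR and a CYP2B6 luciferase reporter; series mostly up to about 92 µM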
Summary of the method: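 HepG2 cells stably expressing hCAR and a CYP2B6-2.2kb luciferase reporter were treated with compounds at 15 concentrations plus 0.75 uM PK11195 (final) for 24 h at 37 C; luminescence was read after ONE-Glo addition.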

[12] = qHTS assay to identify small molecule antagonists of the estrogen related receptor signaling pathway with the pleiotropic PPARgamma coactivator (PGC) from Tox21 10K library (AID 1224841; call rule not given here; further: actives are mostly falling curves and most rising ones were filed inactive; nearly all actives have a fitted effect of over 50% in size; further: potency means the concentration at half of the fitted maximal effect; on activity, negative = inhibition: series mostly up to about 92 µM)
Summary of the method: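 Cells stably carrying the PGC/ERR reporter, seeded at 2,000 per well, received pin-transferred compounds 6 h post-plating. Exposure lasted 18 h at 37 C. Signal: One-Glo luminescence.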

[13] = qHTS assay to identify small molecule agonists of the estrogen related receptor signaling pathway with the pleiotropic PPARgamma coactivator (PGC) from Tox21 10K library (AID 1224842); further: nearly all actives have a fitted effect of over 15% in size
Summary of the method: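 PGC/ERR reporter cell line, 2,000 cells per well, incubated 6 h at 37 C before 23 nL compound in DMSO was added. After 18 h at 37 C, One-Glo luminescence read following 30 min at room temperature.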

[14] = target: Thyrotropin receptor (Homo sapiens) (UniProt P16473); assay: qHTS assay to identify small molecule agonists of the thyroid stimulating hormone receptor (TSHR) signaling pathway (AID 1224843; calls by dose curve; further: nearly all actives have a fitted effect of over 45% in size; further: potency means the concentration at half of the fitted maximal effect)
Summary of the method: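 HEK293/TSHR, 800 cells/well; cpd 30 min RT; add cAMP-d2 + anti-cAMP-cryptate, 1 h RT; fluorescence read on plate reader. 15-pt titration, n=3.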
On the % scale 0 is the no-effect control and ±100 the full control effect.

Chain of Nuclear receptor subfamily 1 group I member 3 (Homo sapiens) (Q14994 whole entry, looked up): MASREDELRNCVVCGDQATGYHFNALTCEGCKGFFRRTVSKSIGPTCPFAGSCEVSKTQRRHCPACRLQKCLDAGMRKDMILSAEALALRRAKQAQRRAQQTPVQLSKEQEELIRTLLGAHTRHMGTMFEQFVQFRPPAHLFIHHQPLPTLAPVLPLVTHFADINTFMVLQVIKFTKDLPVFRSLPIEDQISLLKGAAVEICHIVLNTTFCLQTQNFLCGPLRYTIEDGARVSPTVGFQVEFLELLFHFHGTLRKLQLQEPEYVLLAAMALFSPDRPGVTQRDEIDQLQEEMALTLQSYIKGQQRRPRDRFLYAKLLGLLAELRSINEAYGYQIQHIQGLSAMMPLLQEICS
Chain of Thyrotropin receptor (Homo sapiens) (P16473 whole entry, looked up): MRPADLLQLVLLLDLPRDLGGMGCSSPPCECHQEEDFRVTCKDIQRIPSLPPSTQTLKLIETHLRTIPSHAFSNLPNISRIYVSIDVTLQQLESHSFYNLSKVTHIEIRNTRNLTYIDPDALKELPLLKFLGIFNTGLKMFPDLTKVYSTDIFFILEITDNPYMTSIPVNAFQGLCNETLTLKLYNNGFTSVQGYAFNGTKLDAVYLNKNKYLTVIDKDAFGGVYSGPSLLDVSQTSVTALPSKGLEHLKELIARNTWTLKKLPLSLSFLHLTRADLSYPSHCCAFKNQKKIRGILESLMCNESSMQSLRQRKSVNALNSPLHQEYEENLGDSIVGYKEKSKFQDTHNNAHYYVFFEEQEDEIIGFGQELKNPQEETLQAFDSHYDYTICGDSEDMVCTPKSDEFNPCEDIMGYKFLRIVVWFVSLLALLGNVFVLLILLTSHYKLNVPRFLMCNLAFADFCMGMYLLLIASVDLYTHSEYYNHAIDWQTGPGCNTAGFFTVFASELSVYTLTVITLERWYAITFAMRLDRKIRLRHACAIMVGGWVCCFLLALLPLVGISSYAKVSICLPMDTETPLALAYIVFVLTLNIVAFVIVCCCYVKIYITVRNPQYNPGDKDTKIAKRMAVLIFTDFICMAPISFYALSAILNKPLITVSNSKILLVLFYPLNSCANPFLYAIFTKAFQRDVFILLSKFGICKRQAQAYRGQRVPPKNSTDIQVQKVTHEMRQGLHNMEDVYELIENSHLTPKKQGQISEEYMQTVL
Chain of Luciferin 4-monooxygenase (Photinus pyralis) (P08659 whole entry, looked up): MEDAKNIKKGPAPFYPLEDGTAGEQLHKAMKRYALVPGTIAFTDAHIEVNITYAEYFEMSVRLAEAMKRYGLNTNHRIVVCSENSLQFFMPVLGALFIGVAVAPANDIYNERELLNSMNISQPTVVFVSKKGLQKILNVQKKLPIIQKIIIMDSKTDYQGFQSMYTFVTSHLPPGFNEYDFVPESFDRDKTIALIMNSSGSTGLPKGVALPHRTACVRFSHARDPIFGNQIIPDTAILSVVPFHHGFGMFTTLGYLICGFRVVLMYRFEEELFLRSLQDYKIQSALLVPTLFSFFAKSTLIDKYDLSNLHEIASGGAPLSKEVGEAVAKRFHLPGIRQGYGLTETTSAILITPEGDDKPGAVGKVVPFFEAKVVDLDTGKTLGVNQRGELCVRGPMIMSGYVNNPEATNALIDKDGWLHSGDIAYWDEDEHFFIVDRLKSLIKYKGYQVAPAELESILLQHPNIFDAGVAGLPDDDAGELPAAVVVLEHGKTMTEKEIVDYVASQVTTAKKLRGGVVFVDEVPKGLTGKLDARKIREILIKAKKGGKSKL

CCSCc1ccccc1OC(=O)NC
inactive: Potency [1] | Potency [2] | Potency [3] | Potency [4] | Potency [5] | Potency [6] | Potency [7] | Potency [8] | Potency [9] | Potency [10]

C=CCSSCC=C
inactive: Potency [1] | Potency [2] | Potency [3] | Potency [4] | Potency [5] | Potency [6] | Potency [7] | Potency [8] | Potency [9] | Potency [11] | Potency [10]

CN(C)C(=O)Nc1cccc(OC(=O)NC(C)(C)C)c1
inactive: Potency [1] | Potency [2] | Potency [3] | Potency [4] | Potency [5] | Potency [6] | Potency [7] | Potency [8] | Potency [10] | Potency [12] | Potency [13] | Potency [14]

CCOC(C(=O)OCCN(C)C)(c1ccccc1)c1ccccc1
inactive: Potency [1] | Potency [2] | Potency [3] | Potency [4] | Potency [5] | Potency [6] | Potency [7] | Potency [8] | Potency [9] | Potency [10] | Potency [12] | Potency [13]

c1ccc2c(c1)sc1ccccc12
active: Potency [6] 31.7 µM
inactive: Potency [1] | Potency [2] | Potency [3] | Potency [4] | Potency [5] | Potency [7] | Potency [8] | Potency [9] | Potency [11] | Potency [10] | Potency [12] | Potency [13] | Potency [14]

FC(F)OC(F)(F)C(F)Cl (configuration not stated)
inactive: Potency [1] | Potency [2] | Potency [3] | Potency [4] | Potency [5] | Potency [6] | Potency [7] | Potency [8] | Potency [9] | Potency [11] | Potency [10] | Potency [14]

CCOc1cccc(C2(N3CCN(c4ccccc4)CC3)CCC(C)CC2)c1 (configuration not stated)
inactive: Potency [1] | Potency [2] | Potency [3] | Potency [4] | Potency [5] | Potency [6] | Potency [7] | Potency [8] | Potency [9] | Potency [11] | Potency [10] | Potency [14]

COc1ccc(C(O)(c2cncnc2)C2CC2)cc1 (configuration not stated)
inactive: Potency [1] | Potency [2] | Potency [3] | Potency [4] | Potency [5] | Potency [6] | Potency [7] | Potency [8] | Potency [9] | Potency [10] | Potency [12] | Potency [13] | Potency [14]

Cc1ccc2c(C)cccc2c1
inactive: Potency [1] | Potency [2] | Potency [3] | Potency [4] | Potency [5] | Potency [6] | Potency [7] | Potency [8] | Potency [11] | Potency [10] | Potency [14]

COc1cc(C[C@@H](C)N)c(OC)cc1Br
inactive: Potency [1] | Potency [2] | Potency [3] | Potency [4] | Potency [5] | Potency [6] | Potency [7] | Potency [8] | Potency [10] | Potency [13]
active: Potency [12] 31.5 µM

Nc1c(Br)cc(Br)c2c1C(=O)c1ccccc1C2=O
inactive: activity change, negative = cytotoxicity [1] 4.15% [at 15.8 µM] | activity change, negative = cytotoxicity [2] 0.857% [at 19 µM] | activity, negative = inhibition [3] 12.6% [at 19 µM] | Potency [4] | viability change, negative = cytotoxic [5] -5.59% [at 19 µM] | activity change, negative = inhibition [6] -3.13% [at 23.6 µM] | viability change, negative = cytotoxic [7] -15% [at 19 µM] | activity change, negative = cytotoxicity [8] -15.6% [at 19 µM] | activity, negative = inhibition [9] 102% [at 19 µM] | viability change, negative = cytotoxic [10] -14.9% [at 19 µM] | activity, negative = inhibition [12] 5.52% [at 19 µM] | activation [13] 0.394% [at 19 µM] | activation [14] -6.18% [at 19 µM]

C[C@H](N)[C@H](O)c1ccc(O)c(O)c1
inactive: Potency [1] | Potency [2] | Potency [3] | Potency [4] | Potency [5] | Potency [6] | Potency [7] | Potency [8] | Potency [11] | Potency [10] | Potency [12] | Potency [13]

O=C(Cl)OCCOCCOC(=O)Cl
active: Potency [3] 12.2 µM | Potency [9] 30.6 µM
inactive: Potency [1] | Potency [2] | Potency [4] | Potency [5] | Potency [6] | Potency [7] | Potency [8] | Potency [10] | Potency [12] | Potency [13] | Potency [14]

O=C(O)c1cc(Cl)ccc1Cl
inactive: Potency [1] | Potency [2] | Potency [3] | Potency [4] | Potency [5] | Potency [6] | Potency [7] | Potency [8] | Potency [10]

CCCN(CCC)c1c([N+](=O)[O-])cc(C(C)C)cc1[N+](=O)[O-]
active: Potency [14] 6.71 µM and 12.2 µM
33.6 µM (active) and inactive: Potency [11]
inactive: Potency [1] | Potency [2] | Potency [3] | Potency [4] | Potency [5] | Potency [6] | Potency [7] | Potency [8] | Potency [10]

CC(C)CCON=O
inactive: Potency [1] | Potency [2] | Potency [3] | Potency [4] | Potency [5] | Potency [6] | Potency [7] | Potency [8] | Potency [9] | Potency [11] | Potency [10] | Potency [14]

O=S(=O)(c1ccccc1)c1ccccc1
inactive: Potency [1] | Potency [2] | Potency [3] | Potency [4] | Potency [5] | Potency [6] | Potency [7] | Potency [8] | Potency [9] | Potency [10] | Potency [12] | Potency [13]

CCc1cnc(C2=NC(C)(C(C)C)C(=O)N2)c(C(=O)O)c1 (configuration not stated)
inactive: Potency [1] | Potency [2] | Potency [3] | Potency [4] | Potency [5] | Potency [6] | Potency [7] | Potency [8] | Potency [9] | Potency [10] | Potency [14]

CCC(C)Cl (configuration not stated)
inactive: Potency [1] | Potency [2] | Potency [3] | Potency [4] | Potency [5] | Potency [6] | Potency [7] | Potency [8] | Potency [9] | Potency [10] | Potency [14]

CCc1ccccc1N
inactive: Potency [1] | Potency [2] | Potency [3] | Potency [5] | Potency [6] | Potency [7] | Potency [8] | Potency [9] | Potency [10] | Potency [14]

CCOC(=O)NC(O)C(Cl)(Cl)Cl (configuration not stated)
inactive: Potency [1] | Potency [2] | Potency [3] | Potency [4] | Potency [5] | Potency [6] | Potency [7] | Potency [8] | Potency [10] | Potency [14]
